In PubChem BioAssay AID493168 (National Center for Advancing Translational Sciences (NCATS), 2011):
Records with an inconclusive call do not appear. Entries that show only a call come without a potency. Active and inactive are the calls of the source. Calls come from the whole dose curve; as a rule, active = well fitted inhibition curve with a large enough effect; inconclusive = small, poorly fitted or top-dose-only effect, or effect the other way; inactive = flat fitted curve, though single readings scatter.
Note: nearly all actives have a fitted effect of over 55% in size.
Potency is the fitted concentration of half-maximal effect.

The compounds below were run against Ubiquitin carboxyl-terminal hydrolase 2 (Homo sapiens) (UniProt O75604) (assay: Confirmation Assay for Inhibitors of Ubiquitin-specific Protease USP2a Using CHOP2 as the Reporter). Conditions: USP2 core, Ub-CHOP2 coupled reporter fluorescence; series mostly up to 38.3 µM.
Sequence of Ubiquitin carboxyl-terminal hydrolase 2 (Homo sapiens) (O75604 whole entry, looked up): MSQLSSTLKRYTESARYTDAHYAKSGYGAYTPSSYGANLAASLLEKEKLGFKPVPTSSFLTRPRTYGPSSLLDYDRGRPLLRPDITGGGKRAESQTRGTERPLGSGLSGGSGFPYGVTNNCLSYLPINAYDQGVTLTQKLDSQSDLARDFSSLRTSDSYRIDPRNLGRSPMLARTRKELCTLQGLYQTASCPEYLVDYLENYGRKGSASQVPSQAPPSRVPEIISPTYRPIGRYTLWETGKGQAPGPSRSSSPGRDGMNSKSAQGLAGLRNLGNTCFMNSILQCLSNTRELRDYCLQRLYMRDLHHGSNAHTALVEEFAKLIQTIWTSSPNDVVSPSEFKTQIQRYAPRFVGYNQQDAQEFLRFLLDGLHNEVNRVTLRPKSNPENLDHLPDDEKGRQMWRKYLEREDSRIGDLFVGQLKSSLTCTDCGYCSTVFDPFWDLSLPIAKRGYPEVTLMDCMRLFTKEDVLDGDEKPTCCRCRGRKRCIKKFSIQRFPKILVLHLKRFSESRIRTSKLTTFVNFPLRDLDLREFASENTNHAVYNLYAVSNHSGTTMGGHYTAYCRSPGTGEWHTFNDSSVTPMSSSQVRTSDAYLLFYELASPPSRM
Procedure, shortened: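 USP2 core (10 nM final) was preincubated with compound for 30 min at RT in Tris-HCl pH 8.0, CaCl2, beta-mercaptoethanol, CHAPS. Ub-CHOP2 and reporter substrate (25 nM final each) were added, and fluorescence (Ex 485/Em 531 nm) was read after 60 min.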
In the case of `CCOC(=O)N1CCN(C(=O)CN(c2ccc(C)c(C)c2)S(=O)(=O)c2ccccc2)CC1`, the Potency is reported as “inactive”. `COc1cc(C2C(C#N)=C(N)Oc3c2ccc2ccccc32)ccc1OCC(=O)Nc1cccc(C)c1` (stereo not given) was tested, and the Potency was “inactive”. In the case of `CCSc1nc(N2CCCCC2)c2c(c1C#N)CCCC2`, the Potency is reported as “inactive”. `CC(C)Oc1ccc(C(=O)Nc2ccc(N3CCCC3)cc2)cc1` was tested, and the Potency was “inactive”. `COc1ccc(NC(=O)CSc2nc(O)cc(=O)n2-c2ccc(OC)cc2)cc1` was tested, and the Potency was “inactive”. With `COc1cc(C(c2c(C)[nH][nH]c2=O)c2c(C)[nH][nH]c2=O)ccc1OCc1ccc([N+](=O)[O-])cc1` the Potency was “inactive”. `COc1ccc(OC)c(Nc2ccc(Nc3cc(OC)ccc3OC)nn2)c1` was tested, and the Potency was “inactive”. In the case of `COC(=O)c1nnn(-c2nonc2N)c1CSc1ccccn1`, the Potency is reported as “inactive”. In the case of `COc1ccc(O)c(-c2cc(-c3ccc(F)cc3)n[nH]2)c1`, the Potency is reported as “inactive”. In the case of `Cc1cccc(NCc2nc(-c3ccccc3)no2)c1`, the Potency is reported as “inactive”. For `O=C(/C=N/O)NCc1cccnc1`, the Potency was “inactive”. `O=C(Nc1ncccc1Cl)c1cccc(F)c1` was tested, and the Potency was “inactive”. `COCCn1c(SCC(=O)Nc2cc(C)on2)nnc1-c1ccccc1` was tested, and the Potency was “inactive”. `Cn1c(=O)[nH]c(=O)c2c1nc(NCc1ccccc1)n2CCCc1ccccc1` was tested, and the Potency was “inactive”. With `COCCN1Cc2cccc(C(=O)N3CCN(c4cc(C)ccc4C)CC3)c2C1=O` the Potency was “inactive”. For `Cc1ccc(/C(O)=C/C(=O)C(=O)NNC(=O)C(O)(c2ccccc2)c2ccccc2)cc1`, the Potency was 14.7 µM (active). In the case of `CC(C)CC(=O)Nc1cccc(-c2nc3ccccc3o2)c1`, the Potency is reported as “inactive”. For `COC(=O)CSc1nc2c(c(-c3ccco3)c1C#N)CCCC2`, the Potency was “inactive”. `FC(F)(F)C1=Nc2cccc3cccc(c23)N1` was tested, and the Potency was “inactive”. In the case of `Cc1ccc(-c2cc(-c3ccc(C)cc3)[n+](-c3ccc(C(=O)[O-])cc3)c(-c3ccc(C)cc3)c2)cc1`, the Potency is reported as “inactive”. With `CC(C)N(C(=O)c1sc2cc([N+](=O)[O-])ccc2c1Cl)C(C)C` the Potency was “inactive”. With `CC1=NN(C(=O)c2csc(C)c2C)C(O)(C(F)(F)F)C1` (stereo not given) the Potency was “inactive”. In the case of `CCOC(=O)N1CCN(CC(=O)n2c(C)c(C)c3ccccc32)CC1`, the Potency is reported as “inactive”. `C=CCOc1cccc(C2C(C(=O)c3ccco3)=C(O)C(=O)N2CCN(CC)CC)c1` (stereo not given) was tested, and the Potency was “inactive”. In the case of `O=C(CSc1nc2ccccc2c(=O)n1CC1CCCO1)NCc1ccccc1` (stereo not given), the Potency is reported as “inactive”. For `O=C(OCC1OC(n2ncc(=O)[nH]c2=O)C(OC(=O)c2ccccc2)C1OC(=O)c1ccccc1)c1ccccc1` (stereo not given), the Potency was 13.1 µM (active). `CCCc1nc(SCC(N)=O)[nH]c(=O)c1CC` was tested, and the Potency was “inactive”. With `COc1ccc(-n2c(O)c(/C=N/n3cnnc3)c3ccccc3c2=O)cc1` the Potency was “inactive”. In the case of `COc1cc(C)ccc1OCCOc1cc(C)ccc1Cl`, the Potency is reported as “inactive”. `Cc1ccc(C(C(=O)NC2CCCC2)N2CCc3ccccc32)cc1` (stereo not given) was tested, and the Potency was “inactive”. For `CCOC(=O)Cn1c(=O)oc2cc(S(=O)(=O)Nc3cc(Cl)ccc3OC)ccc21`, the Potency was “inactive”. For `Cc1cc(C(=O)CSc2nnc(Nc3ccccc3F)s2)c(C)n1CC1CCCO1` (stereo not given), the Potency was “inactive”. `COc1ccc(NC(=S)NC(=O)/C=C/c2ccco2)cc1` was tested, and the Potency was “inactive”. `O=C(NC(=S)N1CCCc2ccccc21)c1ccc([N+](=O)[O-])cc1` was tested, and the Potency was “inactive”. With `CCn1c(SCC(=O)NCCc2ccccc2)nnc1-c1cccs1` the Potency was “inactive”. With `Cc1ccc2[nH]c3c(c2c1)CN(C(=O)CN1CCSCC1)CC3` the Potency was “inactive”. `NC(=O)C[C@@H]1N[C@]2(C(=O)Nc3ccccc32)[C@@H]2C(=O)N(c3cc(C(F)(F)F)ccc3Cl)C(=O)[C@H]12` was tested, and the Potency was “inactive”. `CNS(=O)(=O)c1cccc(C(=O)OCC(=O)c2cc(C)n(-c3ccc4c(c3)OCO4)c2C)c1` was tested, and the Potency was “inactive”. With `Cc1nc2ccccc2c2oc(C(=O)NCCN3CCN(C)CC3)cc12` the Potency was “inactive”. In the case of `COC(=O)c1ccccc1NC(=O)CSc1nc(O)cc(=O)n1C1CCCC1`, the Potency is reported as “inactive”.
